Measured values reported in PubChem BioAssay (Tox21).
Results filed as inconclusive are left out. Calls of active or inactive are those of the source. Unless noted, calls come from the whole dose curve; as a rule, active = well fitted curve in the direction sought with a large enough effect in the repeat runs; inconclusive = weak or mixed curves; inactive = no such curve, though single readings can be large; an effect the other way counts as inactive or inconclusive.

Tests used:
[1] = qHTS assay to identify small molecule agonists of the peroxisome proliferator-activated receptor delta (PPARd) signaling pathway - cell viability counter screen (AID 743211); note: % is set by controls: 0 for no effect and ±100 for the full control effect; nearly all actives have a fitted effect of over 55% in size
Summary of the method: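 PPARd-bla HEK293H cells (3000/well) were pre-incubated 5 h at 37 C, then exposed to compound for 17 h at 37 C. After 2 h with LiveBLAzer substrate, CellTiter-Glo was added to the same wells; luminescence read after 30 min at room temperature.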

[2] = target: Peroxisome proliferator-activated receptor delta (Homo sapiens) (UniProt Q03181); assay: qHTS assay to identify small molecule agonists of the peroxisome proliferator-activated receptor delta (PPARd) signaling pathway (AID 743212; calls by dose curve; note: % is set by controls: 0 for no effect and ±100 for the full control effect)
Summary of the method: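 HEK293H UAS-bla reporter cells, human PPARd system; compounds delivered in DMSO after 5 h plating, then at 37 C. Beta-lactamase FRET read, 2 h RT substrate step.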

[3] = target: Peroxisome proliferator-activated receptor delta (Homo sapiens) (UniProt Q03181); assay: qHTS assay to identify small molecule antagonists of the peroxisome proliferator-activated receptor delta (PPARd) signaling pathway (AID 743215; active = well fitted inhibition curve with a large enough effect in the signal ratio in the repeat runs, not every such curve was filed as active; the % refers to the signal ratio; note: series mostly up to about 62 µM; % is set by controls: 0 for no effect and ±100 for the full control effect)
Summary of the method: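 HEK293H UAS-bla, PPARd; agonist L165041 300 nM final with cpd in DMSO; 37 C 17 h; FRET substrate, RT 2 h; fluorescence intensity.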

[4] = qHTS assay to identify small molecule agonists of the farnesoid-X-receptor (FXR) signaling pathway - cell viability counter screen (AID 743218); note: % is set by controls: 0 for no effect and ±100 for the full control effect; nearly all actives have a fitted effect of over 45% in size
Summary of the method: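 Parallel cytotoxicity test: compound-treated (16 h, 37 C) HEK 293T FXR-bla reporter cells were lysed with CellTiter-Glo and luminescence recorded.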

[5] = qHTS assay to identify small molecule antagonists of the farnesoid-X-receptor (FXR) signaling pathway - cell viability counter screen (AID 743221; active = well fitted cell-killing curve with a large enough effect in the repeat runs, not every such curve was filed as active; note: % is set by controls: 0 for no effect and ±100 for the full control effect; nearly all actives have a fitted effect of over 50% in size)
Summary of the method: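 GeneBLAzer FXR-UAS-bla HEK 293T cells, compound plus chenodeoxycholic acid (50 uM final), 16 h at 37 C. CellTiter-Glo added to the same wells after the beta-lactamase read; luminescence read after 30 min at room temperature as viability.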

[6] = target: Vitamin D3 receptor (Homo sapiens) (UniProt P11473); assay: qHTS assay to identify small molecule agonists of the vitamin D receptor (VDR) signaling pathway (AID 743222; calls by dose curve; note: % is set by controls: 0 for no effect and ±100 for the full control effect)
Summary of the method: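 In VDR-bla cells, compound-induced beta-lactamase expression is quantified by FRET substrate fluorescence. Treatment lasts 16 h at 37C; substrate develops 2 h at room temperature.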

[7] = target: Vitamin D3 receptor (Homo sapiens) (UniProt P11473); assay: qHTS assay to identify small molecule antagonists of the vitamin D receptor (VDR) signaling pathway (AID 743223; active = well fitted inhibition curve with a large enough effect in the signal ratio in the repeat runs, not every such curve was filed as active; the % refers to the signal ratio; note: % is set by controls: 0 for no effect and ±100 for the full control effect)
Summary of the method: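 VDR-bla cells were treated with compound plus 3 nM final 1alpha,25-dihydroxyvitamin D3 for 16 h at 37C. Beta-lactamase reporter read by B/G FRET substrate fluorescence after 2 h at room temperature. qHTS format.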

[8] = qHTS assay to identify small molecule agonists of the vitamin D receptor (VDR) signaling pathway - cell viability counter screen (AID 743224); note: series mostly up to about 63 µM; % is set by controls: 0 for no effect and ±100 for the full control effect; nearly all actives have a fitted effect of over 50% in size
Summary of the method: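 Plated VDR-bla cells (4 h, 37C) received compound, incubated 16 h, then LiveBLAzer substrate 2 h RT; CellTiter-Glo added afterwards, luminescence read at 30 min.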

[9] = qHTS assay to identify small molecule antagonists of the vitamin D receptor (VDR) signaling pathway - cell viability counter screen (AID 743225); note: % is set by controls: 0 for no effect and ±100 for the full control effect; nearly all actives have a fitted effect of over 50% in size
Summary of the method: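 VDR-UAS-bla HEK 293T cells were plated and incubated 4 h at 37C, then dosed with compound plus 3 nM (final) 1-alpha,25-dihydroxyvitamin D3 for 16 h. After the 2 h beta-lactamase read, viability in the same wells was read as CellTiter-Glo luminescence after 30 min at room temperature.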

[10] = qHTS assay to identify small molecule agonists of the NFkB signaling pathway (AID 1159509; active = well fitted curve in the direction sought with a large enough effect in the signal ratio in the repeat runs, not every such curve was filed as active; the % refers to the signal ratio)
Summary of the method: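 NFkB-bla ME-180 cells with a beta-lactamase reporter under an NF-kB response element were plated overnight, treated with compounds in DMSO for 5 hr at 37 C, then loaded with FRET substrate for 1.5 hr at room temperature.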

[11] = qHTS assay to identify small molecule agonists of the NFkB signaling pathway - cell viability counter screen (AID 1159515; calls by dose curve; note: series mostly up to about 61 µM; % is set by controls: 0 for no effect and ±100 for the full control effect; nearly all actives have a fitted effect of over 55% in size)
Summary of the method: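 Using the same wells as the NFkB reporter read, ME-180 NFkB-bla cells given compounds for 5 hr were assessed for viability via CellTiter-Glo, with luminescence taken after a 30 min room-temperature incubation.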

[12] = qHTS assay to identify small molecule agonists of the endoplasmic reticulum stress response signaling pathway (AID 1159516; active = well fitted activation curve with a large enough effect in the signal ratio in the repeat runs, not every such curve was filed as active; the % refers to the signal ratio; note: % is set by controls: 0 for no effect and ±100 for the full control effect)
Summary of the method: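 An ESRE-bla HeLa cell assay: compounds were pin-transferred from DMSO onto overnight-plated cells and left 5 hr at 37 C. Substrate was then loaded for 2 hr at room temperature before reading fluorescence at 460 nm and 530 nm.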

[13] = qHTS assay to identify small molecule agonists of the endoplasmic reticulum stress response signaling pathway - cell viability counter screen (AID 1159517; calls by dose curve;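 note: HeLa cells carrying an ER stress response element beta-lactamase reporter; series mostly up to about 61 µM; % is set by controls: 0 for no effect and ±100 for the full control effect; nearly all actives have a fitted effect of over 50% in size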)
Summary of the method: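 Cells, HeLa ESRE-bla; density, 1,500/well; dosing, 5 hr at 37 C, 5% CO2; readout, CellTiter-Glo luminescence after 30 min RT.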

[14] = qHTS assay to identify small molecule antagonists of the retinoid-related orphan receptor gamma (ROR-gamma) signaling pathway - cell viability counter screen (AID 1159520)
Summary of the method: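 Cytotoxicity was read from cellular ATP (CellTiter-Glo luminescence) after 16 hr at 37 C with 1 uM doxycycline induction. The inducer was added 2 hr after compound transfer to Tet-on ROR gamma CHO cells.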

[15] = target: Nuclear receptor ROR-gamma (Homo sapiens) (UniProt P51449); assay: qHTS assay to identify small molecule antagonists of the retinoid-related orphan receptor gamma (ROR-gamma) signaling pathway (AID 1159521)
Summary of the method: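 Tet-on ROR-gamma CHO cells with ROR response element-luciferase reporter; compounds added 2 hr before 1 uM doxycycline induction, then 16 hr at 37 C. Antagonism scored as decreased ONE-Glo luminescence.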

[16] = qHTS assay to identify small molecule agonists of the AP-1 signaling pathway - cell viability counter screen (AID 1159525; calls by dose curve; note: nearly all actives have a fitted effect of over 55% in size)
Summary of the method: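 Luminescent ATP readout (Cell Titer Glo, 30 min RT), normalised to DMSO and tetra n-octyl ammonium bromide controls. Cells were ME-180 AP-1-bla in 0.5% dialyzed FBS Opti-MEM, with a 5 h, 37 °C compound exposure.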

[17] = qHTS assay to identify small molecule agonists of the AP-1 signaling pathway (AID 1159526; calls by dose curve; note: % is set by controls: 0 for no effect and ±100 for the full control effect)
[18] = target: Bile acid receptor (Homo sapiens) (UniProt Q96RI1); assay: qHTS assay to identify small molecule antagonists of the farnesoid-X-receptor (FXR) signaling pathway (AID 743217; active = well fitted inhibition curve with a large enough effect in the signal ratio in the repeat runs, not every such curve was filed as active; the % refers to the signal ratio; note: % is set by controls: 0 for no effect and ±100 for the full control effect)
Summary of the method: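 GeneBLAzer FXR-UAS-bla HEK 293T, CDCA-stimulated (50 uM final). Compound treatment 16 h, 37 °C. Detection: beta-lactamase cleavage of B/G FRET substrate, fluorescence.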

[19] = target: Bile acid receptor (Homo sapiens) (UniProt Q96RI1); assay: qHTS assay to identify small molecule agonists of the farnesoid-X-receptor (FXR) signaling pathway (AID 743220; active = well fitted activation curve with a large enough effect in the signal ratio in the repeat runs, not every such curve was filed as active; the % refers to the signal ratio; note: % is set by controls: 0 for no effect and ±100 for the full control effect)
Summary of the method: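 Beta-lactamase reporter under UAS control in GeneBLAzer FXR HEK 293T cells (5000/well) measured with LiveBLAzer FRET substrate after 2 h at room temperature. Compound exposure lasted 16 h at 37C.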

[20] = qHTS assay to identify small molecule antagonists of the peroxisome proliferator-activated receptor delta (PPARd) signaling pathway - cell viability counter screen (AID 743213)
Summary of the method: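 Agonist-stimulated (L165041, 300 nM final) HEK293H PPARd UAS-bla cells are exposed to compounds for 17 h at 37 C, and ATP-based luminescence (CellTiter-Glo) from the same wells reports cytotoxicity.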

Sequence of Peroxisome proliferator-activated receptor delta (Homo sapiens) (Q03181 whole entry, looked up): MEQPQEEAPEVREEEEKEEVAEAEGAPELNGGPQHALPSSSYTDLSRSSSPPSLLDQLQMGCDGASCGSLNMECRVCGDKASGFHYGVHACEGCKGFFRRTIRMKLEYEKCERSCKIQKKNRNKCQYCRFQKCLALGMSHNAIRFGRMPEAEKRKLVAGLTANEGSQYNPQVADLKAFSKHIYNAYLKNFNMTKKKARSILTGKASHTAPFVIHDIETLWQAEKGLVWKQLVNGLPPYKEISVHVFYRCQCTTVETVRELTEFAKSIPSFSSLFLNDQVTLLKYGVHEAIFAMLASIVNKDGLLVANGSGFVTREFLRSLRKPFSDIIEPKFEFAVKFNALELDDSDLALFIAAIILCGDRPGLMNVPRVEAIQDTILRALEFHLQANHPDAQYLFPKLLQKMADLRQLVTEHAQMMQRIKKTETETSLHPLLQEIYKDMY
Sequence of Bile acid receptor (Homo sapiens) (Q96RI1 whole entry, looked up): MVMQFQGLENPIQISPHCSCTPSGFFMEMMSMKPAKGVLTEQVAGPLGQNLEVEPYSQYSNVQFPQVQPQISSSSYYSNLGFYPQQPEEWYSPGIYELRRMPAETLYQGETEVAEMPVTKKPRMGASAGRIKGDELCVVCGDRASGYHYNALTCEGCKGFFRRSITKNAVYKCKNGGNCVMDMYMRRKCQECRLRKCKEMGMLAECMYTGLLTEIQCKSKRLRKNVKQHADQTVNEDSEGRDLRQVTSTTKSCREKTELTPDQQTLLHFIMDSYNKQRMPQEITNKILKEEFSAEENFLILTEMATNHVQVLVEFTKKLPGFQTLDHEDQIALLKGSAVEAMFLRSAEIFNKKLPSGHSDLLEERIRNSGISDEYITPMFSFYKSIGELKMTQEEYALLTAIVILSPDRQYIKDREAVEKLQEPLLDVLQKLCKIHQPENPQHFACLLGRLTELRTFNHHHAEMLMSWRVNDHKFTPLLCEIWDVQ
Sequence of Vitamin D3 receptor (Homo sapiens) (P11473 whole entry, looked up): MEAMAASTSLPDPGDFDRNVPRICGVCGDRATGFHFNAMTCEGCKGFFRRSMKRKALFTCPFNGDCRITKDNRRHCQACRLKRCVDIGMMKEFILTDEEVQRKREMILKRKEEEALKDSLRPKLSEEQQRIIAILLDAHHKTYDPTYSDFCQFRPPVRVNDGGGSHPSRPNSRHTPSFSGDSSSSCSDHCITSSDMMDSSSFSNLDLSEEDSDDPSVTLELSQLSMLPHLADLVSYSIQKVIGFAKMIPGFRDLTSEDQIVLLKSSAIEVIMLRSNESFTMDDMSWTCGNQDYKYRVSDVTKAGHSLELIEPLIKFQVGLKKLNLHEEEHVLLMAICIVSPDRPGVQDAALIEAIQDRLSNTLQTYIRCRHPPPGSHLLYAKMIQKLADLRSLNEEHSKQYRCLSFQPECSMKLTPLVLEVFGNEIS

C[Si](C)(C)C
inactive: outcome [1] | outcome [2] | outcome [3] | Potency [4] | outcome [5] | outcome [6] | outcome [7] | Potency [8] | outcome [9] | outcome [10] | outcome [11] | outcome [12] | Potency [13] | outcome [14] | outcome [15] | outcome [16] | outcome [17]

CC(C)(C)OC(=O)c1ccc(O)cc1
inactive: outcome [1] | outcome [2] | outcome [3] | Potency [18] | Potency [4] | Potency [19] | outcome [5] | outcome [6] | Potency [8] | outcome [10] | outcome [11] | outcome [12] | Potency [13] | outcome [14] | outcome [15] | outcome [16] | outcome [17]

C=C(C)C(=O)OCC(C)(C)COC(=O)C(=C)C
inactive: outcome [1] | outcome [2] | outcome [20] | Potency [4] | outcome [5] | Potency [8] | outcome [9] | outcome [10] | outcome [11] | outcome [12] | Potency [13] | outcome [14] | outcome [15] | outcome [16] | outcome [17]

CC(C)(C)NC(N)=O
inactive: outcome [1] | outcome [2] | outcome [5] | outcome [6] | outcome [7] | outcome [9] | outcome [10] | outcome [11] | outcome [12] | Potency [13] | outcome [14] | outcome [15] | outcome [16] | outcome [17]

CCCCCCOC(=O)CC
inactive: outcome [1] | outcome [2] | outcome [20] | Potency [4] | Potency [19] | outcome [5] | outcome [6] | outcome [7] | outcome [9] | outcome [10] | outcome [11] | outcome [12] | Potency [13] | outcome [14] | outcome [15] | outcome [16] | outcome [17]

CC(=O)/C=C/C1C(C)=CCC(C)C1(C)C (configuration not stated)
inactive: outcome [1] | outcome [2] | outcome [3] | Potency [4] | outcome [5] | outcome [6] | outcome [7] | Potency [8] | outcome [9] | outcome [10] | outcome [11] | outcome [12] | Potency [13] | outcome [14] | outcome [15] | outcome [16] | outcome [17]

CCC(C)(CCC(C)C)C(=O)O (configuration not stated)
inactive: outcome [1] | outcome [2] | outcome [3] | Potency [4] | outcome [5] | outcome [6] | outcome [7] | Potency [8] | outcome [9] | outcome [10] | outcome [11] | outcome [12] | Potency [13] | outcome [14] | outcome [15] | outcome [16] | outcome [17]

CC(=O)Nc1ccc(S(=O)(=O)Nc2ccc([N+](=O)[O-])cc2)cc1
inactive: outcome [1] | outcome [2] | outcome [20] | Potency [4] | outcome [5] | outcome [6] | outcome [7] | outcome [10] | outcome [11] | outcome [12] | Potency [13] | outcome [14] | outcome [15] | outcome [16] | outcome [17]

Oc1ccccc1-c1nnco1
inactive: outcome [1] | outcome [2] | Potency [4] | outcome [5] | outcome [6] | outcome [7] | Potency [8] | outcome [9] | outcome [10] | outcome [11] | outcome [12] | Potency [13] | outcome [14] | outcome [15] | outcome [16] | outcome [17]

C[C@@H](O)[C@H]1C(=O)N2C(C(=O)O)=C(SCCN=CN)C[C@H]12
inactive: outcome [1] | outcome [2] | outcome [3] | Potency [18] | Potency [4] | Potency [19] | outcome [5] | outcome [10] | outcome [11] | outcome [12] | Potency [13] | outcome [14] | outcome [15] | outcome [16] | outcome [17]

CCCCOCCOC(=O)COc1nc(Cl)c(Cl)cc1Cl
inactive: outcome [1] | outcome [2] | outcome [20] | Potency [4] | Potency [19] | outcome [5] | outcome [6] | Potency [8] | outcome [9] | outcome [10] | outcome [11] | outcome [12] | Potency [13] | outcome [14] | outcome [15] | outcome [16] | outcome [17]

O=C1CC(c2ccc(Cl)cc2)CC(=O)N1
inactive: outcome [1] | outcome [2] | outcome [3] | Potency [4] | Potency [19] | outcome [5] | outcome [6] | outcome [7] | Potency [8] | outcome [9] | outcome [10] | outcome [11] | outcome [12] | Potency [13] | outcome [14] | outcome [15] | outcome [16] | outcome [17]

OCCN(CCO)c1cccc(Cl)c1
inactive: outcome [1] | outcome [2] | outcome [20] | Potency [4] | outcome [5] | outcome [6] | Potency [8] | outcome [9] | outcome [10] | outcome [11] | outcome [12] | Potency [13] | outcome [14] | outcome [15] | outcome [16] | outcome [17]

CCO[Si](CCCS)(OCC)OCC
inactive: outcome [1] | outcome [2] | Potency [4] | outcome [5] | Potency [8] | outcome [9] | outcome [10] | outcome [11] | outcome [12] | Potency [13] | outcome [14] | outcome [15] | outcome [16] | outcome [17]

CN1CCN(CC(=O)N2c3ccccc3C(=O)Nc3cccnc32)CC1
inactive: activity change, negative = cytotoxicity [1] -5.11% [at 5.95 µM] | activation [2] -1.15% [at 5.95 µM] | viability change, negative = cytotoxic [20] 18.4% [at 6.26 µM] | viability change, negative = cytotoxic [4] 9.72% [at 5.95 µM] | activity change, negative = cytotoxicity [5] -5.73% [at 5.95 µM] | activation [6] 2.22% [at 6.01 µM] | activity change, negative = inhibition [7] -1.37% [at 6.95 µM] | activity change, negative = cytotoxicity [8] 0.894% [at 5.95 µM] | viability change, negative = cytotoxic [9] -0.964% [at 6.95 µM] | activation [10] -0.0785% [at 6.95 µM] | activity, negative = cytotoxic [11] 1.12% [at 6.95 µM] | activation [12] -0.546% [at 6.95 µM] | activity change, negative = cytotoxicity [13] -3.52% [at 6.95 µM] | activity, negative = cytotoxicity [14] 3.19% [at 8.39 µM] | activity change, negative = inhibition [15] 14.7% [at 8.39 µM] | viability change, negative = cytotoxic [16] 2.29% [at 6.97 µM] | activation [17] -1.4% [at 6.97 µM]
